Target: LYPD3
Test: pooled miR-30 sensor sort-seq; sequence = guide strand
Conditions: shRNA
Also: reference of the scale not given here.

Sequence | sensor-assay potency score (higher = more potent)
TGCACTCTCATTACCTGCCGGG | -0.389
TTCACTGTCTTCATCTTGTTCG | 0.494
TTGAGCTTGGCGTTGCAGCGAT | -0.598
TCATCCTGGACACAGCCCCGGA | -1.53
TTGTAGACATGATCGCTGGCGT | -0.346
TCATCTGCTTTCTGCACGCAGC | -1.43
TCTGCTTTCTGCACGCAGCTGT | 0.703
TTGCCGTCGAAGCAGCCCTTGT | -1.63
ACTGTCTTCATCTTGTTCGGGG | 0.213

Target: LYZL6
Test: as above
Conditions: shRNA

Sequence | sensor-assay potency score (higher = more potent)
TTGCTTTCCACAAAAGCCAGGC | -0.197
TATGTTGAACTTGCTTTCCACA | -1.04
TTGATATGTTGAACTTGCTTTC | -0.485
ATCTTTGATATGTTGAACTTGC | -0.0692
TATCTTTGATATGTTGAACTTG | -0.231
ATAATCGTTGCACCAGTAGTGG | -0.825
CAGATCTTGACAGTCTACGTGG | -1.04
AACAGTGCAACCTCCATTCTAC | -0.122
TTTAGGGCAAGAAAGCTGCTGA | -0.16
TCAGCAGATCTTGACAGTCTAC | -0.859
TAATCGTTGCACCAGTAGTGGC | -1.43
TTTGATATGTTGAACTTGCTTT | 0.0932

Target: LZTR1
Test: as above
Conditions: shRNA

Sequence | sensor-assay potency score (higher = more potent)
TCATTGAGCATGGTCTTCCCAT | -0.632
TTAGGGTAACAGGAGAACTGGA | -0.956
AATACAAACATCTTGTCCCGGC | -0.355
TACTCGACACTGTCCGAGCAGC | -1.08
TATTTGATCTTGTCGGTGTAGA | 0.13
TTCATCTCCAGGTTCTGCTTGC | 0.0647
TAACAGGAGAACTGGAACCTGT | -1.05
TATGATGTCCAGCAGCAGCTGC | -0.965
TTTCACATCGAACCGCAGGAGG | -1.16
TAGGGTAACAGGAGAACTGGAA | 0.345
TTGGAGACCTTGGTGAACTGGT | 0.248

Target: MACROD1
Test: as above
Conditions: shRNA

Sequence | sensor-assay potency score (higher = more potent)
TTCAGCCTGACAAAGTCCTTGC | 0.08
TTGAGCTGCTTGTCCTTTTTAT | -0.992
TCCAGCTTGGTGATGTCGCTGC | -0.0855
TTCGCCTCCTTCCAGTCGGTGG | -1.48
TTACAGCTCTGCAGGGTCCGGC | -1.02
TGCTTGTCCTTTTTATACCTGG | -0.621
AACACGCAGATGATCAGCCGGT | -0.183
AAGGATTTCGCCTCCTTCCAGT | -0.552

From the OligoGym collection
